# Measurements as given in PMC8384837, “Expanding the binding specificity for RNA recognition by a PUF domain”.
# Residue numbers refer to the chain shown, from its start.
# Experiments:
# Assay in all cases: yeast three-hybrid, YBZ-1, SC-Leu-His + 0.5 mM 3-AT, 4 days
# Conditions in all cases: tags: N-Gal4 AD-HA kept; label: inside an RPR1-promoter hybrid RNA with tandem MS2 sites; ssRNA
# PUM1 PUF domain R5-QMW = PUM1 PUF domain R5-QMW (Homo sapiens, UniProt Q14671 828-1176, C1007Q;R1008M;Q1011W)
# PUM1 PUF domain R5-QMW, sequence (Q14671 828-1176 C1007Q/R1008M/Q1011W): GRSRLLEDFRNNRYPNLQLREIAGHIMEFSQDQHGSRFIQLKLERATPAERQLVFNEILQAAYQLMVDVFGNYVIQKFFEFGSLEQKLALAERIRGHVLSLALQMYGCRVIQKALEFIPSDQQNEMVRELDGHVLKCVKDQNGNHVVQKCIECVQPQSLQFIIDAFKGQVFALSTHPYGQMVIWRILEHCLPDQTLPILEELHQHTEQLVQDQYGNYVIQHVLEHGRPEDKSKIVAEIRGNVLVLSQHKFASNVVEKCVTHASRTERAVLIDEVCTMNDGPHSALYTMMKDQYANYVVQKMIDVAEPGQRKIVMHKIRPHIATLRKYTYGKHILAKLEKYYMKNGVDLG
# Procedure, shortened: (§1)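 A centromeric plasmid in strain YBZ-1 co-expressed Pumilio-1 PUF domain libraries, randomized at the three base-contacting residues of each repeat, with matching RNA elements; the strain carries a LexA–MS2 coat fusion and a HIS3 reporter. After four days on SC-Leu (input) or SC-Leu-His + 0.5 mM 3-AT (selection), the repeat regions were PCR-amplified and Illumina-sequenced. The interaction score is the log change in variant frequency from input to selection, using log2 and a pseudocount of 1 where absent.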
# PUM1 PUF domain R6-YWR = molecular target: T1, PUM1 PUF domain R6-YWR (Homo sapiens, UniProt Q14671 828-1176, N1043Y;Y1044W;Q1047R)
# T1 sequence: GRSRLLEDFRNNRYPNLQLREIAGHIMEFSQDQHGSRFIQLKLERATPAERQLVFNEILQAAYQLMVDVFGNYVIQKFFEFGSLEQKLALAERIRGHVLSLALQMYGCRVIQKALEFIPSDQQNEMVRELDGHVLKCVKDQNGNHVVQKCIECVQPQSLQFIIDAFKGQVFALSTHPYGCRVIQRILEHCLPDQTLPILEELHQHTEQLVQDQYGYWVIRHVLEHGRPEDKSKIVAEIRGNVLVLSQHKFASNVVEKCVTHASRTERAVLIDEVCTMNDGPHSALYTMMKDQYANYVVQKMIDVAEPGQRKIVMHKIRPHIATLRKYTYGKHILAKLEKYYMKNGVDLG
# Procedure, shortened: as §1
# PUM1 PUF domain R8-PWT = PUM1 PUF domain R8-PWT (Homo sapiens, UniProt Q14671 828-1176, N1122P;Y1123W;Q1126T)
# Procedure, shortened: as §1
# PUM1 PUF domain R1-RQS = PUM1 PUF domain R1-RQS (Homo sapiens, UniProt Q14671 828-1176, S863R;R864Q;Q867S)
# PUM1 PUF domain R1-RQS, sequence (Q14671 828-1176 S863R/R864Q/Q867S): as the sequence (Q14671 828-1176 C1007Q/R1008M/Q1011W) above, with S36R, R37Q, Q40S, Q180C, M181R, W184Q counted along it
# Procedure, shortened: as §1
# PUM1 PUF domain R1-GKK = PUM1 PUF domain R1-GKK (Homo sapiens, UniProt Q14671 828-1176, S863G;R864K;Q867K)
# Procedure, shortened: as §1
# PUM1 PUF domain R6-MYV = molecular target: T2, PUM1 PUF domain R6-MYV (Homo sapiens, UniProt Q14671 828-1176, N1043M;Q1047V)
# T2 sequence: T1 sequence with Y216M, W217Y, R220V
# Procedure, shortened: as §1
# PUM1 PUF domain R3-IYR = PUM1 PUF domain R3-IYR (Homo sapiens, UniProt Q14671 828-1176, C935I;R936Y;Q939R)
# Procedure, shortened: as §1
# PUM1 PUF domain R3-CRL = PUM1 PUF domain R3-CRL (Homo sapiens, UniProt Q14671 828-1176, Q939L)
# Procedure, shortened: as §1
# PUM1 PUF domain R3-LFI = PUM1 PUF domain R3-LFI (Homo sapiens, UniProt Q14671 828-1176, C935L;R936F;Q939I)
# Procedure, shortened: as §1
# PUM1 PUF domain R3-IRG = PUM1 PUF domain R3-IRG (Homo sapiens, UniProt Q14671 828-1176, C935I;Q939G)
# Procedure, shortened: as §1
sequence,measurement,setting,value
GGCUAGAACUAGUGGAUCCCCCGGCGCCCGGCGGCUCGAGCCCGGGUAAGUGUUAAUAGUCUGCAUGCCGCCGGGCGCCAUGCCUGCAGGUCGACUCUAGAAAACAUG,binding signal,PUM1 PUF domain R5-QMW,0.66 log2 enrichment (interaction score)
GGCUAGAACUAGUGGAUCCCCCGGCGCCCGGCGGCUCGAGCCCGGGUAAGUGAAAAUAGUCUGCAUGCCGCCGGGCGCCAUGCCUGCAGGUCGACUCUAGAAAACAUG,binding signal,PUM1 PUF domain R6-YWR,6.63 log2 enrichment (interaction score)
GGCUAGAACUAGUGGAUCCCCCGGCGCCCGGCGGCUCGAGCCCGGGUAAGCGUAAAUAGUCUGCAUGCCGCCGGGCGCCAUGCCUGCAGGUCGACUCUAGAAAACAUG,binding signal,PUM1 PUF domain R8-PWT,3.16 log2 enrichment (interaction score)
GGCUAGAACUAGUGGAUCCCCCGGCGCCCGGCGGCUCGAGCCCGGGUAAGUGUAAAUUGUCUGCAUGCCGCCGGGCGCCAUGCCUGCAGGUCGACUCUAGAAAACAUG,binding signal,PUM1 PUF domain R1-RQS,3.04 log2 enrichment (interaction score)
same,binding signal,PUM1 PUF domain R1-GKK,5.09 log2 enrichment (interaction score)
GGCUAGAACUAGUGGAUCCCCCGGCGCCCGGCGGCUCGAGCCCGGGUAAGUGUGAAUAGUCUGCAUGCCGCCGGGCGCCAUGCCUGCAGGUCGACUCUAGAAAACAUG,binding signal,PUM1 PUF domain R5-QMW,2.85 log2 enrichment (interaction score)
GGCUAGAACUAGUGGAUCCCCCGGCGCCCGGCGGCUCGAGCCCGGGUAAGUGUAAAUAGUCUGCAUGCCGCCGGGCGCCAUGCCUGCAGGUCGACUCUAGAAAACAUG,binding signal,PUM1 PUF domain R6-MYV,2.31 log2 enrichment (interaction score)
same,binding signal,PUM1 PUF domain R3-IYR,4.02 log2 enrichment (interaction score)
same,binding signal,PUM1 PUF domain R8-PWT,1.25 log2 enrichment (interaction score)
same,binding signal,PUM1 PUF domain R3-CRL,2.25 log2 enrichment (interaction score)
same,binding signal,PUM1 PUF domain R3-LFI,3.78 log2 enrichment (interaction score)
same,binding signal,PUM1 PUF domain R6-YWR,5.79 log2 enrichment (interaction score)
GGCUAGAACUAGUGGAUCCCCCGGCGCCCGGCGGCUCGAGCCCGGGUAAGUGUAAUUAGUCUGCAUGCCGCCGGGCGCCAUGCCUGCAGGUCGACUCUAGAAAACAUG,binding signal,PUM1 PUF domain R3-CRL,1.88 log2 enrichment (interaction score)
same,binding signal,PUM1 PUF domain R3-IRG,0.44 log2 enrichment (interaction score)
GGCUAGAACUAGUGGAUCCCCCGGCGCCCGGCGGCUCGAGCCCGGGUAAGUGUAAGUAGUCUGCAUGCCGCCGGGCGCCAUGCCUGCAGGUCGACUCUAGAAAACAUG,binding signal,PUM1 PUF domain R3-IYR,5.62 log2 enrichment (interaction score)
same,binding signal,PUM1 PUF domain R3-CRL,0.83 log2 enrichment (interaction score)
same,binding signal,PUM1 PUF domain R3-IRG,3.97 log2 enrichment (interaction score)
GGCUAGAACUAGUGGAUCCCCCGGCGCCCGGCGGCUCGAGCCCGGGUAAGUGUAAAUGGUCUGCAUGCCGCCGGGCGCCAUGCCUGCAGGUCGACUCUAGAAAACAUG,binding signal,PUM1 PUF domain R1-GKK,3.39 log2 enrichment (interaction score)
